# Reference: PubChem BioAssay AID1159580 (chemical genetic matrix, 2015)
# Out of some 5,500 compounds screened, about 2,000 (36%) were called active. Roughly 18% stayed inconclusive and do not appear here. The list shows a part of the results. A number with no mark means an inactive call. Rule as the data show it: active = normalized growth mostly below about 0.91 (no sharp cut-off); inconclusive = no clear call, values can overlap the other calls; inactive = mostly above about 0.92.
# Test: chemical genetic growth profiling, strain panel (AID 1159580);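 also: tested at 20 µM; growth read once vehicle control cultures reached saturation at 30 °C; 1 = growth at the plate median or of vehicle wells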
# Settings: growth OD
compound,measurement,setting,value
CC[C@@H](C(=O)C(C)[C@@H](O)[C@H](C)CCc1ccc(C)c(O)c1C(=O)O)C1OC(CC)(C2CC[C@](O)(CC)[C@H](C)O2)C[C@@H]1C (some centres undefined),normalized growth,"S. cerevisiae deletion strains, locus YJR043C, strain POL32, stronger effect = lower value",1.02
same,normalized growth,"S. cerevisiae deletion strains, locus YJR066W, strain TOR1, stronger effect = lower value",0.928
same,normalized growth,"S. cerevisiae deletion strains, locus YJR075W, strain HOC1, stronger effect = lower value",1.01
same,normalized growth,"S. cerevisiae deletion strains, locus YKL068W, stronger effect = lower value",1
same,normalized growth,"S. cerevisiae deletion strains, locus YKL085W, strain MDH1 (second series), stronger effect = lower value",1.28 [resistant] (active)
same,normalized growth,"S. cerevisiae deletion strains, locus YKL085W, strain MDH1, stronger effect = lower value",1.28 [resistant] (active)
same,normalized growth,"S. cerevisiae deletion strains, locus YKL160W, strain elf1, stronger effect = lower value",1.05
same,normalized growth,"S. cerevisiae deletion strains, locus YKL190W, strain CNB1, stronger effect = lower value",1
same,normalized growth,"S. cerevisiae deletion strains, locus YKR001C, strain vps1, stronger effect = lower value",1.04
same,normalized growth,"S. cerevisiae deletion strains, locus YKR026C, strain gcn3, stronger effect = lower value",1.07
same,normalized growth,"S. cerevisiae deletion strains, locus YKR091W, strain srl3, stronger effect = lower value",1.07
same,normalized growth,"S. cerevisiae deletion strains, locus YLL001W, strain dnm1, stronger effect = lower value",1.1 [resistant] (active)
same,normalized growth,"S. cerevisiae deletion strains, locus YLL026W, stronger effect = lower value",1.06
same,normalized growth,"S. cerevisiae deletion strains, locus YLL041C, strain sdh2, stronger effect = lower value",1.05
same,normalized growth,"S. cerevisiae deletion strains, locus YLR027C, strain aat2, stronger effect = lower value",1.05
same,normalized growth,"S. cerevisiae deletion strains, locus YLR039C, strain RIC1, stronger effect = lower value",1.26
same,normalized growth,"S. cerevisiae deletion strains, locus YLR058C, strain SHM2, stronger effect = lower value",1.02
same,normalized growth,"S. cerevisiae deletion strains, locus YLR102C, strain apc9, stronger effect = lower value",1.03
same,normalized growth,"S. cerevisiae deletion strains, locus YLR113W, strain HOG1, stronger effect = lower value",0.964
same,normalized growth,"S. cerevisiae deletion strains, locus YLR221C, strain rsa3, stronger effect = lower value",1.06
same,normalized growth,"S. cerevisiae deletion strains, locus YLR258W, strain gsy2, stronger effect = lower value",1.06
same,normalized growth,"S. cerevisiae deletion strains, locus YLR262C, strain YPT6 (second series), stronger effect = lower value",1.08
same,normalized growth,"S. cerevisiae deletion strains, locus YLR262C, strain YPT6, stronger effect = lower value",1.34
same,normalized growth,"S. cerevisiae deletion strains, locus YLR268W, strain sec22, stronger effect = lower value",0.996
same,normalized growth,"S. cerevisiae deletion strains, locus YLR320W, strain mms22, stronger effect = lower value",1.05
same,normalized growth,"S. cerevisiae deletion strains, locus YLR330W, strain CHS5, stronger effect = lower value",1.04
same,normalized growth,"S. cerevisiae deletion strains, locus YLR342W, strain FKS1 (second series), stronger effect = lower value",0.97
same,normalized growth,"S. cerevisiae deletion strains, locus YLR342W, strain FKS1, stronger effect = lower value",1.05
same,normalized growth,"S. cerevisiae deletion strains, locus YLR357W, strain rsc2, stronger effect = lower value",1.12
same,normalized growth,"S. cerevisiae deletion strains, locus YLR370C, strain arc18, stronger effect = lower value",1.04
same,normalized growth,"S. cerevisiae deletion strains, locus YLR371W, strain rom2, stronger effect = lower value",1
same,normalized growth,"S. cerevisiae deletion strains, locus YLR384C, strain iki3, stronger effect = lower value",1.08
same,normalized growth,"S. cerevisiae deletion strains, locus YLR418C, strain cdc73, stronger effect = lower value",0.959
same,normalized growth,"S. cerevisiae deletion strains, locus YML016C, strain PPZ1, stronger effect = lower value",1.03
same,normalized growth,"S. cerevisiae deletion strains, locus YML032C, strain rad52, stronger effect = lower value",1
same,normalized growth,"S. cerevisiae deletion strains, locus YML120C, strain ndi1, stronger effect = lower value",1.07
same,normalized growth,"S. cerevisiae deletion strains, locus YML124C, strain tub3, stronger effect = lower value",1.03
same,normalized growth,"S. cerevisiae deletion strains, locus YMR058W, strain fet3, stronger effect = lower value",1.04
same,normalized growth,"S. cerevisiae deletion strains, locus YMR078C, strain ctf18, stronger effect = lower value",1.06
same,normalized growth,"S. cerevisiae deletion strains, locus YMR125W, strain sto1, stronger effect = lower value",1.08
same,normalized growth,"S. cerevisiae deletion strains, locus YMR129W, stronger effect = lower value",1.07
same,normalized growth,"S. cerevisiae deletion strains, locus YMR205C, strain PFK2, stronger effect = lower value",1.04
same,normalized growth,"S. cerevisiae deletion strains, locus YMR223W, strain ubp8, stronger effect = lower value",0.996
same,normalized growth,"S. cerevisiae deletion strains, locus YMR231W, strain pep5, stronger effect = lower value",0.208 (active)
same,normalized growth,"S. cerevisiae deletion strains, locus YMR307W, strain GAS1, stronger effect = lower value",0.967
same,normalized growth,"S. cerevisiae deletion strains, locus YNL067W, strain RPL9B, stronger effect = lower value",1.02
same,normalized growth,"S. cerevisiae deletion strains, locus YNL071W, strain lat1, stronger effect = lower value",1.06
same,normalized growth,"S. cerevisiae deletion strains, locus YNL153C, strain GIM3, stronger effect = lower value",1.04
same,normalized growth,"S. cerevisiae deletion strains, locus YNL183C, strain NPR1, stronger effect = lower value",0.923
same,normalized growth,"S. cerevisiae deletion strains, locus YNL209W, strain ssb2, stronger effect = lower value",1.07
same,normalized growth,"S. cerevisiae deletion strains, locus YNL233W, strain BNI4, stronger effect = lower value",1.02
same,normalized growth,"S. cerevisiae deletion strains, locus YNL248C, strain rpa49, stronger effect = lower value",1.05
same,normalized growth,"S. cerevisiae deletion strains, locus YNL250W, strain rad50, stronger effect = lower value",0.997
same,normalized growth,"S. cerevisiae deletion strains, locus YNL271C, strain bni1, stronger effect = lower value",0.996
same,normalized growth,"S. cerevisiae deletion strains, locus YNL298W, strain CLA4, stronger effect = lower value",0.978
same,normalized growth,"S. cerevisiae deletion strains, locus YNL307C, strain MCK1, stronger effect = lower value",1.05
same,normalized growth,"S. cerevisiae deletion strains, locus YNL322C, strain KRE1 (second series), stronger effect = lower value",1.08
same,normalized growth,"S. cerevisiae deletion strains, locus YNL322C, strain KRE1, stronger effect = lower value",1.02
same,normalized growth,"S. cerevisiae deletion strains, locus YNR049C, strain mso1, stronger effect = lower value",1.07
same,normalized growth,"S. cerevisiae deletion strains, locus YNR052C, strain pop2, stronger effect = lower value",1.01
same,normalized growth,"S. cerevisiae deletion strains, locus YOL006C, strain TOP1, stronger effect = lower value",0.716
same,normalized growth,"S. cerevisiae deletion strains, locus YOL012C, strain htz1",1.09
same,normalized growth,"S. cerevisiae deletion strains, locus YOL147C, strain pex11, stronger effect = lower value",1.02
same,normalized growth,"S. cerevisiae deletion strains, locus YOR001W, strain rrp6, stronger effect = lower value",1.01
same,normalized growth,"S. cerevisiae deletion strains, locus YOR061W, strain CKA2, stronger effect = lower value",1
same,normalized growth,"S. cerevisiae deletion strains, locus YOR069W, strain VPS5, stronger effect = lower value",1.02
same,normalized growth,"S. cerevisiae deletion strains, locus YOR070C, strain gyp1, stronger effect = lower value",1.06
same,normalized growth,"S. cerevisiae deletion strains, locus YOR080W, strain dia2, stronger effect = lower value",1.06
same,normalized growth,"S. cerevisiae deletion strains, locus YOR083W, strain WHI5, stronger effect = lower value",1.07
same,normalized growth,"S. cerevisiae deletion strains, locus YOR106W, strain vam3, stronger effect = lower value",0.557 (active)
same,normalized growth,"S. cerevisiae deletion strains, locus YOR136W, strain idh2, stronger effect = lower value",1.02
same,normalized growth,"S. cerevisiae deletion strains, locus YOR144C, strain elg1, stronger effect = lower value",1.02
same,normalized growth,"S. cerevisiae deletion strains, locus YOR184W, strain ser1, stronger effect = lower value",0.997
same,normalized growth,"S. cerevisiae deletion strains, locus YOR231W, strain MKK1, stronger effect = lower value",0.963
same,normalized growth,"S. cerevisiae deletion strains, locus YOR265W, strain rbl2, stronger effect = lower value",1.05
same,normalized growth,"S. cerevisiae deletion strains, locus YOR270C, strain vph1, stronger effect = lower value",0.597 (active)
same,normalized growth,"S. cerevisiae deletion strains, locus YOR290C, strain snf2, stronger effect = lower value",1.06
same,normalized growth,"S. cerevisiae deletion strains, locus YOR316C, strain cot1, stronger effect = lower value",1.03
same,normalized growth,"S. cerevisiae deletion strains, locus YPL051W, strain arl3, stronger effect = lower value",0.944
same,normalized growth,"S. cerevisiae deletion strains, locus YPL078C, strain atp4, stronger effect = lower value",1.05
same,normalized growth,"S. cerevisiae deletion strains, locus YPL106C, strain sse1, stronger effect = lower value",1.09
same,normalized growth,"S. cerevisiae deletion strains, locus YPL240C, strain hsp82, stronger effect = lower value",1.06
same,normalized growth,"S. cerevisiae deletion strains, locus YPL256C, strain CLN2, stronger effect = lower value",0.982
same,normalized growth,"S. cerevisiae deletion strains, locus YPR119W, strain clb2, stronger effect = lower value",1.05
same,normalized growth,"S. cerevisiae deletion strains, locus YPR141C, strain kar3, stronger effect = lower value",1.02
same,normalized growth,"S. cerevisiae deletion strains, locus YPR163C, strain tif3, stronger effect = lower value",1.07
same,normalized growth,"S. cerevisiae deletion strains, locus YPR167C, strain met16, stronger effect = lower value",1.02
same,normalized growth,"S. cerevisiae deletion strains, strain wtn01, stronger effect = lower value",1.02
same,normalized growth,"S. cerevisiae strains, strain wild type, stronger effect = lower value",1.01
